The list is not random: actives were taken first. Their share in the collection is about 2.9%.
Pol eta inh = DNA polymerase eta (human) inhibition; Q9Y253; recombinant Pol eta, fluorescent DNA replication assay; Potency, µM (titrated, usually from 114 µM), for inactives: at the highest dose activity change, negative = inhibition, hits mostly inhibitors; 390,000 tested, 1.2% active; AID 588591; further: potency means the concentration at half of the fitted maximal effect; on the % scale 0 is the no-effect control and ±100 the full control effect
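Fluorescent replication assay: 50 nM final substrate added after a 15 min room-temperature compound preincubation with 10 nM enzyme. Signal taken at 0 min and again at 10 min.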
Pol iota inh = inhibitors of human DNA polymerase iota; 390,000 tested, 1% active; Pol iota fluorescent replication assay, 10 min; Q9UNA4; Potency, µM (titrated, usually from 115 µM), inactives show at the highest dose activity, negative = inhibition, actives largely listed as inhibitors; further: potency means the concentration at half of the fitted maximal effect
Target sequence (Q9UNA4 whole entry, looked up): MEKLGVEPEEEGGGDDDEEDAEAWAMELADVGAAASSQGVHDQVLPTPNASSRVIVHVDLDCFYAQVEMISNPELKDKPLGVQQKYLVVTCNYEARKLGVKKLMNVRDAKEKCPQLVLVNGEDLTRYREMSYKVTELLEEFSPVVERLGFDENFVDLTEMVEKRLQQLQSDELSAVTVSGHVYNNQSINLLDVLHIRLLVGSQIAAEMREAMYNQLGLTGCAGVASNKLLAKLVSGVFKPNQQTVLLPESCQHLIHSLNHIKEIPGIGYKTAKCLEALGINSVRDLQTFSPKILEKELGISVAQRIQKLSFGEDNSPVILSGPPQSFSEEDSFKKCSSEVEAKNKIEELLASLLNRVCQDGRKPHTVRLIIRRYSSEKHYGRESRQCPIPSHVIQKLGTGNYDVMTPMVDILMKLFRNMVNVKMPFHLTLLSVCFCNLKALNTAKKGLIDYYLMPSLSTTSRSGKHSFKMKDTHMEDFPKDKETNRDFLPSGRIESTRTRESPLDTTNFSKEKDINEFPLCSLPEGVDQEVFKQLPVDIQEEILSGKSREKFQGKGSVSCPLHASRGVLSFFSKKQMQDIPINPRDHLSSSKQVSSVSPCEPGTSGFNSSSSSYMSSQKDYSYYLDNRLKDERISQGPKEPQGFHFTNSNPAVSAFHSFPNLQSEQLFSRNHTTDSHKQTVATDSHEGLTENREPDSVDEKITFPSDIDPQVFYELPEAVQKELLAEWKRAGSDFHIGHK
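Fluorescent replication assay read twice, at 0 min and 10 min after adding 50 nM (final) substrate. Enzyme (10 nM) and compounds were first incubated 15 min at room temperature; enzyme-free buffer wells were negative controls.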
12-LOX inh = blocks human arachidonate 12S-lipoxygenase; AID 1671190; purified 12hLO, xylenol orange hydroperoxide absorbance; 580,000 tested, 1.1% active; P18054; Potency, µM (series often up to 108 µM), for inactives: top-dose activity change, negative = inhibition, hits mostly inhibitors; further: potency means the concentration at half of the fitted maximal effect; on the % scale 0 is the no-effect control and ±100 the full control effect
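Hydroperoxide product was detected by ferrous iron/xylenol orange as the 573 to 405 nm absorbance ratio. Arachidonic acid at 40 uM (final) was turned over for 30 min at room temperature by 150 nM human 12hLO, pH 7.0 Hepes buffer, after 15 min compound preincubation.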
Pol beta inh = inhibitors of human DNA polymerase beta. P06746. Pol beta primer extension/strand displacement, fluorescence kinetic. Potency, µM (highest dose often 114 µM), without a hit: top-dose activity change, negative = inhibition, hits mostly inhibitors. 340,000 tested, 1.3% active; further: potency means the concentration at half of the fitted maximal effect; on the % scale 0 is the no-effect control and ±100 the full control effect
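Pol beta (10 nM) and compounds were preincubated 15 min at room temperature, then 50 nM substrate (final) started primer extension/strand displacement. Reads were taken at 0 and 10 min; concentration-response data were fitted to a four-parameter Hill equation.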
Pol kappa inh = inhibitors of human DNA polymerase kappa. purified Pol kappa, fluorescent DNA synthesis assay, 10 min. Potency, µM (series often up to 107 µM), for inactives: top-dose activity, negative = inhibition, actives largely listed as inhibitors. 400,000 tested, 0.53% active. AID 588579; further: potency means the concentration at half of the fitted maximal effect; on the % scale 0 is the no-effect control and ±100 the full control effect
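10 nM Pol kappa was preincubated with compounds for 15 min at room temperature. Reaction started with 50 nM (final) substrate. Fluorescence read kinetically at 0 and 10 min.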
PI5P4K alpha inh = PI5P4K alpha (human) kinase inhibition. max response, %. AID 652105. PI5P4Kalpha enzyme, ADP-Glo luminescence, 60 min; active compounds read low. 330,000 tested, 1.2% active. P48426; active means max response of -50% or lower; inconclusive means between -30% and -50%; inactive means -30% or higher; further: value at the top dose of about 77 µM; on the % scale 0 is the no-effect control and ±100 the full control effect
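Reactions run in 0.038 M HEPES pH 7.4, 0.28 mM EGTA, 0.1% CHAPS and 5% DMSO, with PI5P4Kalpha, substrate, compound and 5 microM ATP final, one hour at room temperature. Readout is ADP-Glo luminescence.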
* = called active by the depositor; ? = inconclusive; · = not tested or not shown; ! = not active in a repeat; [ ] = another dose, or the depositor's remark. Unless noted, the call rests on the fitted dose curve; in most records, active means well fitted inhibition curve with a large enough effect; inconclusive means small, poorly fitted or top-dose-only effect, or another doubt; inactive means no such curve, though single readings can be large or run the other way.

SMILES | Pol eta inh | Pol iota inh | 12-LOX inh | Pol beta inh | Pol kappa inh | PI5P4K alpha inh
COC(C(=O)C(O)C(C)O)C1Cc2cc3cc(OC4CC(OC5CC(O)C(O)C(C)O5)C(O)C(C)O4)c(C)c(O)c3c(O)c2C(=O)C1OC1CC(OC2CC(OC3CC(O)C(OC)C(C)O3)C(O)C(C)O2)C(O)C(C)O1 (configuration not stated) | 11µM* | 22µM* | ? | · | 79µM* | -6
O=c1cc(CN2CCCCC2c2ccccn2)[nH]c2ccc(F)cc12 (configuration not stated) | · | · | 7.9µM* | · | · | ·
CCOc1ccc(C(=O)Nc2ccc(C(=O)OCc3cc(=O)n4c(C)csc4n3)cc2)cc1 | -17% | ? | ? | 18µM* | -6%[60.1 µM] | ·
CCOC(=O)COc1ccc2c(=O)c(-c3ccc(Br)cc3)c(C(F)(F)F)oc2c1 | · | · | -5% | · | · | ·
Cc1cc(C(=O)O)ccc1-c1ccc(CO)o1 | 3% | -14% | 0% | 4% | -19% | -2
O=C(c1cccc(S(=O)(=O)Nc2cc(C(F)(F)F)ccc2Cl)c1)N1CCCC1 | · | · | 14% | · | · | ·
COc1ccc(Oc2coc3cc(OCc4ccccc4Cl)ccc3c2=O)cc1 | · | · | -1% | · | · | ·
Cc1cc(SCC(=O)N/N=C/c2ccc(O)c(O)c2)c(C)cc1Br | -21% | ? | 6.3µM* | 16µM* | -21% | -2
COc1cccc(-c2nc(SCc3ccc(C)cc3)n3[nH]c(=O)cc3n2)c1 | -8% | 89µM* | ? | ? | -16% | ·
CC1CCCCC1NC(=S)NC(=O)c1cccs1 (configuration not stated) | -8% | 17% | 14µM* | 5% | -5% | 9
S=c1[nH]nc2ccccn12 | 3% | -17% | ? | · | 1% | -85*
Cc1cc(NC(=O)CSc2n[nH]c(=O)[nH]c2=O)ccc1Br | -4% | -1% | 15% | -8% | -17% | 1
CCOc1ccc(C(=O)c2ccc(O)c(O)c2O)cc1 | · | · | · | · | 3.5µM* | ·
O=C(COC(=O)c1ccc([N+](=O)[O-])o1)NCc1ccccc1 | 50µM* | ? | -18% | · | -24% | 6
O=c1[nH]c2cc3c(cc2cc1CN(Cc1cccnc1)Cc1nnnn1Cc1ccco1)OCCO3 | ? | 16µM* | -11% | 40µM* | 89µM* | ·
O=C(CCc1nnc2ccc(NCc3ccco3)nn12)Nc1cccnc1 | · | · | 12% | · | · | ·
COc1ccc2[nH]c3c(=O)n(Cc4ccc(C(=O)N5CCCCCC5)cc4)c(=S)[nH]c3c2c1 | -5% | -27% | 0% | 37% | -13% | 2
COc1ccccc1N=c1oc2cc(O)ccc2cc1C(=O)NCC1CCCO1 (configuration not stated) | -14% | -48% | -8% | 5% | -20% | ·
CC(=O)Nc1ccc(S(=O)(=O)Nc2nc3ccccc3nc2Nc2ccc(O)c(C(=O)O)c2)cc1 | -9% | 20µM* | -9% | 15% | 79µM* | -23
COC(=O)c1ccc(COc2ccc3c(C)c(C)c(=O)oc3c2C)o1 | -10% | 0% | · | 7% | -1% | ·
Cc1ccc(-c2[nH]c3cc(C(=O)NCCCn4ccnc4)ccc3c(=O)c2O)cc1 | -9% | 79µM* | -15% | 0% | -4% | -4
COc1cc(OC)c(CC2C(=O)Nc3cc(Cl)ccc32)c(OC)c1 (configuration not stated) | · | · | 18µM* | · | · | ·
Cc1cc(CNC(=O)COc2cccc3ccccc23)c2ccccc2n1 | · | · | 3% | · | · | ·
COc1cccc(NC(=O)CN(c2ccc([N+](=O)[O-])cc2)S(=O)(=O)c2ccccc2)c1 | -16% | 10% | 18% | -13% | 0% | 0
CCc1ccc2nc(NC(=O)c3ccc4c(=O)[nH]c(CN5CCOCC5)nc4c3)sc2c1 | 50µM* | ? | · | 79µM* | -21% | ·
Cc1ccccc1C(=O)N1C(C(=O)NCC(C)C)COC12CCN(C(=O)c1cccc(Cl)c1)CC2 (configuration not stated) | · | · | 17% | · | · | ·
COc1ccc(NC(=O)CCn2c(=S)[nH]c3ccccc3c2=O)cc1Cl | 35µM* | · | ? | · | · | -2
N#CCC(=O)Nc1ccc(C(=O)OCC(=O)c2ccc3c(c2)NC(=O)CO3)cc1 | ? | 22µM* | 28% | · | ? | -29
O=C1c2sc3nc4n(c(=O)c3c2CCC1Br)CCCCC4 (configuration not stated) | ? | ? | ? | 50µM* | -6% | -29
Cc1ccn2cc(-c3c(-c4ccccc4C)n(C)c(=O)n(C)c3=O)nc2c1 | · | · | -19% | · | · | ·

Assay outcomes from PubChem BioAssay.
